# The supplement of paper PMC10338343
# ± gives the standard deviation.
# Experiments:
# [1] = tested on: MILI (PIWIL2) piRISC loaded with L1MC piRNA (26 nt); experiment: pre-steady-state target cleavage rate (min^-1); guide: L1MC piRNA 5'p-UAACUAAAUACUAUGCAAGCUGUAGG; higher = faster piRNA-guided slicing of the target;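 also: 1 nM active piRISC with 0.1 nM target library at 33 °C single turnover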
# Procedure, shortened: (§1)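 A burst-and-steady-state fit was used to obtain the pre-steady-state cleavage rate. The input data were sequencing reads of uncleaved targets, normalised to depth and to weakly complementary targets, from a […] transcribed, DNA-blocked target RNA library mixed with 1 nM active affinity-purified piRISC holding one synthetic guide, with or without 500 nM GTSF1 partner protein, in HEPES–potassium acetate buffer at 33 °C for 0–8 or 0–960 min. Three trials were pooled and k3 was capped at 0.0001 min^-1.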
# [2] = tested on: EfPiwi piRISC loaded with L1MC piRNA (26 nt); experiment: pre-steady-state target cleavage rate (min^-1); auxiliary factor: 500 nM Ephydatia muelleri Gtsf1; guide: L1MC piRNA 5'p-UAACUAAAUACUAUGCAAGCUGUAGG; MIWI and MILI are mouse PIWI proteins and EfPiwi is from a freshwater sponge; tags in brackets are library labels; higher = faster piRNA-guided slicing of the target
# Procedure, shortened: as §1
# [3] = auxiliary factor: 500 nM mouse GTSF1
# [4] = auxiliary factor: none (no GTSF1)
Sequence,"pre-steady-state target cleavage rate [1, 3]","pre-steady-state target cleavage rate [1, 4]",pre-steady-state target cleavage rate [2]
UCCUGCUACUGCUUGCAUACUAUUUAGUUA,0.0731 ± 0.011,0.00293 ± 0.0023,0.00669 ± 0.0028
UCCUCCUACUGCUUGCAUAGUAUUUAGUUA,0.27 ± 0.016,0.00899 ± 0.0022,0.0494 ± 0.015
UCCUGGAUGUGCUUGCAUAGUAUAUUAGUUA,0.111 ± 0.016,0.00381 ± 0.0027,0.0043 ± 0.0034
UCCUCCUUCAGCUUGCAUAGUAUUUAGUAA,0.228 ± 0.021,0.00401 ± 0.0018,0.012 ± 0.005
UCCUGGAUCAGCUUGCAUAGUAUUUAGUA,0.263 ± 0.019,0.00426 ± 0.0027,0.00808 ± 0.0034
UCCUCCAACAGCUUGCAAAGUAUUUAGUUA,0.155 ± 0.01,0.00656 ± 0.0019,0.0132 ± 0.0038
UCCUGGAACAGCCUUGCAUAGUAUUUAGUUA,0.225 ± 0.019,0.00974 ± 0.003,0.0147 ± 0.0046
UCCUGGAUCAGACUUGCAUAGUAUUUAGUUA,0.254 ± 0.015,0.00843 ± 0.0023,0.0293 ± 0.009
UCCUGGAUCAGCUCUGCAUAGUAUUUAGUUA,0.246 ± 0.024,0.00786 ± 0.0034,0.101 ± 0.023
UCCUCAUACAGCUUGCAUAGUAUUUAGUUA,0.319 ± 0.015,0.0105 ± 0.0029,0.234 ± 0.064
UCCUGCUACAGCUUGGUAAGUAUUUAGUUA,0.131 ± 0.019,0.00591 ± 0.0018,0.00341 ± 0.0025
UCCUGGAAUAGCUUGCAUAGUAUUUAGUUA,0.221 ± 0.015,0.0149 ± 0.0032,0.0137 ± 0.0037
UCCUGCUACAGUUGCAUAGUAUUUAGUUA,0.256 ± 0.019,0.0103 ± 0.0022,0.0766 ± 0.022
UCCUGGAUCAGCUUGCAUAGUAUUUAGAUUA,0.0478 ± 0.011,0.00315 ± 0.0026,0.00483 ± 0.0016
UCCUGCUACAGGAUGCAUAGUAUUUAGUUA,0.271 ± 0.0083,0.00941 ± 0.0024,0.0191 ± 0.0043
UCCUGGAUGUCGUUGCAUAGUAUUUAGUUA [g2:g18:cont:t1A],0.164 ± 0.013,0.0106 ± 0.0029,0.00621 ± 0.0026
UCCUGCUACAGCGUUGCAUAGUAUUUAGUUA,0.267 ± 0.018,0.01 ± 0.0033,0.0103 ± 0.0024
UCCUGGAACAGCUUGCAAAGUAUUUAGUAA,0.158 ± 0.022,0.00401 ± 0.0024,0.00293 ± 0.0022
UCCUGGUACAGCUAUGCAUAGUAUUUAGUUA,0.259 ± 0.016,0.0112 ± 0.0038,0.0292 ± 0.0094
UCCUCCAACAGCUUGCAUUGUAUUUAGUUA,0.257 ± 0.018,0.00746 ± 0.0023,0.0205 ± 0.0058
UCCUGGAUGAGCUUACAUAGUAUUUAGUUA,0.153 ± 0.019,0.00591 ± 0.0023,0.00581 ± 0.0024
UCCUGCUACACCUUGCAAAGUAUUUAGUUA,0.106 ± 0.0086,0.00675 ± 0.0025,0.00571 ± 0.0021
UCCUGGAUGAGCUUGCAUGGUAUUUAGUUA,0.195 ± 0.023,0.017 ± 0.0046,0.0127 ± 0.0045
UCCUCCUACAGCUUGGAUAGUAUUUUGUUA,0.164 ± 0.028,0.00424 ± 0.0026,0.00565 ± 0.0022
UCCUCCUACAGCAAGCAUAGUAUUUAGUUA,0.281 ± 0.014,0.00806 ± 0.0019,0.0493 ± 0.018
UCCUGGAUCACCUUGCAAAGUAUUUAGUUA,0.0687 ± 0.012,0.0045 ± 0.0025,0.00506 ± 0.0019

Sequence,"pre-steady-state target cleavage rate [1, 3]","pre-steady-state target cleavage rate [1, 4]",pre-steady-state target cleavage rate [2]
UCCUCCUACUGCUUGCAUAGAAUUUAGUUA,0.0415 ± 0.0062,0.00232 ± 0.002,0.00761 ± 0.0021
UCCUGGAACAGCAUGCAUACUAUUUAGUUA,0.0727 ± 0.0093,0.00273 ± 0.0026,0.00762 ± 0.0026
UCCUGGAACAGCUUGCAUAGUUUUUAGUUA,0.0586 ± 0.01,0.00493 ± 0.0022,0.00683 ± 0.0019
UCCUGCAACAGCUUGCAUACUAUUUAGUUA,0.083 ± 0.011,0.00386 ± 0.002,0.0112 ± 0.0029
UCCUGGUUCAGCUUGCAUAGUAUAUAGUUA,0.198 ± 0.034,0.0112 ± 0.0032,0.00607 ± 0.0027
UCCUGCUACAACUUGCAUAGUAUUUAGUUA,0.247 ± 0.023,0.00739 ± 0.0024,0.00776 ± 0.0029
UCCUGCUACACCUUGCUUAGUAUUUAGUUA,0.2 ± 0.017,0.00572 ± 0.0028,0.00903 ± 0.0035
UCCUGGAUCUGCUUGGAUAGUAUUUAGUUA,0.165 ± 0.019,0.0102 ± 0.0026,0.0089 ± 0.0032
UCCUGCUACAGCUUGCAAAGUAUUUAGUUA,0.13 ± 0.012,0.00686 ± 0.0019,0.00608 ± 0.0019
UCCUCCUACAGCUUGCAGAGUAUUUAGUUA,0.218 ± 0.021,0.00823 ± 0.0022,0.0095 ± 0.0025
UCCUGGAACAGCUUGCUUAGUAUUUUGUUA,0.167 ± 0.025,0.00339 ± 0.0024,0.00494 ± 0.0028
UCCUGGUACAGCUUGCAUAGUAUUUAGUA,0.226 ± 0.031,0.00521 ± 0.003,0.00657 ± 0.0033
UCCUGGUACAGCUUGCAUAGUAUUUAGAUUA,0.131 ± 0.04,0.00728 ± 0.0036,0.00491 ± 0.0025
UCCUGGAACAGCUUGCAUAGUAUUUAGUCA,0.224 ± 0.024,0.00732 ± 0.0022,0.0042 ± 0.0024
UCCUCCUACAGGCUUGCAUAGUAUUUAGUUA,0.268 ± 0.019,0.00802 ± 0.0025,0.0234 ± 0.0078
UCCUGGAUCAGCUUGCAAACUAUUUAGUUA,0.0267 ± 0.0067,0.00375 ± 0.0019,0.00476 ± 0.003
UCCUCCUACAGCUUGGUAAGUAUUUAGUUA,0.185 ± 0.017,0.00498 ± 0.0018,0.00379 ± 0.0034
UCCUCCUACAGCUUGCAAAGUAAUUAGUUA,0.116 ± 0.012,0.00331 ± 0.0024,0.00531 ± 0.0022
UCCUCCUACAGCUUGCAUAAUAUUUAGUUA,0.292 ± 0.026,0.00352 ± 0.0022,0.00664 ± 0.0024
UCCUCCUACAGCUUGCAUAGUAUUUAUGUUA,0.162 ± 0.023,0.00611 ± 0.0025,0.00546 ± 0.0027
UCCUGGAUCAGCUUGCAUAGUAAUUUAGUUA,0.162 ± 0.018,0.00701 ± 0.0022,0.00371 ± 0.0025
UCCUGCUACACGUUGCAUAGUAUUUAGUAA,0.215 ± 0.028,0.00567 ± 0.0021,0.00458 ± 0.0025
UCCUGCUACACGUUGCAUAGUAUUUAGUUA,0.289 ± 0.026,0.0118 ± 0.0026,0.0175 ± 0.0063
UCCUGGAACAGCUUGCAUAGUAUUUAGUAA,0.247 ± 0.021,0.00459 ± 0.002,0.00976 ± 0.0038
UCCUCCUACAGCUUGCAUAGUAUUAAGUUA,0.178 ± 0.026,0.00415 ± 0.0024,0.00589 ± 0.0029
